Measurements from ChEMBL document CHEMBL4513216, “Probing the Open Global Health Chemical Diversity Library for Multistage-Active Starting Points for Next-Generation Antimalarials” (ACS Infect Dis, 2020).
Among all 69,000 compounds or so, about 8,600 (12%) showed an effect of 50% or more. Many of the other results were omitted from the sample, so strong results are more common in it than they were.

Tested on: Plasmodium berghei
Test: Screen against P. berghei liver stage (PbLuc), transformed with Luciferase, at 10uM
Format: functional, HepG2
Settings: tested at 10 uM

Row | Structure (SMILES) | INHIBITION
1 | CC(O)C1CCN(Cc2cnc3c(-c4ccccc4)cnn3c2)CC1 (configuration not stated) | 63.6%
2 | Cc1nc(CN(C)C2CCN(CCc3cnn(C)c3)C2)no1 (configuration not stated) | 11.2%
3 | CCOc1ccccc1C(N)CC(C)C (configuration not stated) | 30.9%
4 | CCOc1cccc2c1OCC(C(=O)NS(=O)(=O)c1c(C)noc1C)=C2 | -6.44%
5 | Cc1c(C(=O)N2CCC3(CCC(=O)N(CCN(C)C)C3)CC2)ccn1C | 34%
6 | CCNC(=O)CNC(=O)Nc1c(F)cc(F)cc1-c1ccccc1 | 7.77%
7 | O=S1(=O)c2cnccc2OC(COc2ccccc2)CN1CC1CC1 (configuration not stated) | 22.2%
8 | CCN(CC)C(=O)N1CCN(C2=NCC(C)S2)CC1 (configuration not stated) | 65.7%
9 | CC(C(=O)NCc1cccs1)N1CCN(Cc2nccn2C)CC1 (configuration not stated) | 46.4%
10 | CC(C)NC(=O)CS(=O)(=O)Cc1coc(-c2ccc(F)cc2)n1 | 33.8%
11 | COCCCN1Cc2cccc(NC(=O)c3ccccc3Cl)c2C1 | 50%
12 | CCc1sc(C(=O)N2CCC(Nc3ccc(C)nn3)CC2)cc1C | 42%
13 | CCN1CCCC1CNCc1cc2cc(OC)c(OC)cc2[nH]c1=O (configuration not stated) | 18.3%
14 | Cc1noc(C2CN(Cc3ccc4c(c3)CCO4)C2)n1 | -5.01%
15 | CCCc1n[nH]c(C2CN(C(=O)c3ccc(C)[nH]c3=O)CCO2)n1 (configuration not stated) | 40.2%
16 | CC1CN(CC(=O)NC(C2CC2)C2CC2)CCN1Cc1nccn1C (configuration not stated) | -43.05%
17 | c1cnc(N2CCOCC3(CN(Cc4ccsc4)CCO3)C2)nc1 (configuration not stated) | -47.5%
18 | CC(C)(C)c1nnc(CN(Cc2cccs2)CC2CCCO2)o1 (configuration not stated) | 44%
19 | CC(=O)N1CCO[C@@H]2CN(Cc3cccc(Cl)c3)C[C@@H]2C1 | 39.4%
20 | N#Cc1cccc(OCCN2CCOC(Cn3cccn3)C2)c1 (configuration not stated) | 0.411%
21 | c1ccc(Cc2nc(CNC3CCC4(CCNCC4)CC3)no2)cc1 | 53.7%
22 | COc1cc(CNC(C)Cn2cccn2)cc2c1OCO2 (configuration not stated) | 12.6%
23 | Cc1nc(C2CCN(C(=O)c3cc(C4CC4)[nH]n3)CC2)no1 | 11.9%
24 | Cc1c[nH]c(C2CCCN(Cc3cccc(C(=O)O)c3)C2)n1 (configuration not stated) | 6.26%
25 | NC(=O)Nc1cccc(C(=O)N(Cc2ccc(F)cc2)C2CC2)c1 | 13.5%
26 | Cc1ccc(CN(C)C(=O)Cn2nc(-c3ccc(F)cc3)oc2=O)cc1 | 30.8%

Row | Structure (SMILES) | INHIBITION
27 | O=C(NCCOC1CCCCC1)c1ccc(-c2ccco2)[nH]c1=O | -14.6%
28 | CC1COCCN1C(=O)Cc1cc(Cl)c2c(c1)OCCO2 (configuration not stated) | 26.8%
29 | COc1ccc(OCCNC(=O)CN(C)Cc2nnc(C)n2C)cc1 | -10.8%
30 | O=C(NCCNc1ccc(C(F)(F)F)cn1)c1ccc(Br)cc1 | -18%
31 | Cc1ccc(OCC(=O)NS(=O)(=O)c2c(C)noc2C)cc1C | 6.14%
32 | CC(C)CCC(=O)N1CCCC1c1nnc2n1CCCCC2 (configuration not stated) | 26.9%
33 | NC(=O)C1CN(C(=O)Nc2ccccc2Oc2ccccc2Cl)CCO1 (configuration not stated) | -67.7%
34 | Cc1ccccc1C(=O)N1CCC2(CC1)CC(c1cnn(C)c1)CO2 (configuration not stated) | 53.2%
35 | Cc1cc(C[S+]([O-])Cc2ccccc2C)no1 (configuration not stated) | -23.3%
36 | O=C(CCN1CCCO1)N1CC[C@@H](CNC(=O)N2CCCC2)[C@H](O)C1 | 43.7%
37 | CC(C)COC1CCN(C(=O)c2ccc(C(F)(F)F)[nH]c2=O)CC1 | 63.5%
38 | Cc1ccc2c(cnn2CCC(=O)NCc2csc(C3CC3)n2)c1 | 26.9%
39 | O=S1(=O)CCN(Cc2cccnc2)[C@H]2CCN(c3ncccn3)CC[C@H]21 | 46.8%
40 | Cc1nc(CCN2CCC(Oc3ccccc3F)CC2)c(C)s1 | 82.4%
41 | COc1ccc(CN2CCC3(CC(=O)N(c4cncnc4)C3)C2)cc1 (configuration not stated) | 42.6%
42 | Cc1nnc(SCCC(=O)N(C)Cc2c(F)cccc2Cl)[nH]1 | -1.25%
43 | CC1c2ncc(COCC3CC3)n2CCN1C(=O)c1ccnnc1 (configuration not stated) | -27%
44 | Cc1cnn(CCNc2cnc3ccccc3n2)c1 | -68.3%
45 | CN(C(=O)c1ccc(Cl)cc1)C1CCN(c2ccccn2)CC1 | 3.73%
46 | Cc1nc(C(=O)N2CCN(C(=O)C3CCC3)[C@@H]3CS(=O)(=O)C[C@@H]32)cs1 | 33.1%
47 | CCS(=O)(=O)N1CCc2ccc(NC(=O)Nc3ccccc3)cc21 | 88.5%
48 | COc1cccc(-c2ncc(CN3CC[C@H](CO)[C@@H](O)C3)s2)c1 | 15.7%
49 | Cc1cc(N2CCC(N(C)C(=O)c3sccc3C)CC2)nc(C)n1 | 68.6%
50 | COCC1COCCC12CCN(C(=O)CC1Cc3ccccc3C1)CC2 (configuration not stated) | 23.6%
51 | CN1CCc2nc(C3CCCN(C(=O)CC4CCCCC4)C3)ncc2C1 (configuration not stated) | 27.8%
52 | CC(C)c1ccc(CN2C(=O)C3(CCNCC3)Nc3ccccc32)cc1 | 80.9%
